Measured values reported in PubChem BioAssay AID588442 (The Scripps Research Institute Molecular Screening Center, 2011).
Entries with a potency or affinity are not part of this list. The source holds several records for some structures; these can differ, active in one and inactive in another. A number with no mark means an inactive call.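 How the source made its calls: active means EC50 of 10 µM or lower; inactive means EC50 above 10 µM or not measured.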

Experiment: optical interference in Abeta FP readout, dose response, artefact control for IDE activator project, biochemical, fluorescence polarization (AID 588442)
Settings: FP artifact counterscreen, fluorescein-Abeta, no enzyme activity

C[n+]1c2cc(N)ccc2cc2ccc(N)cc21
EC50: > 54.7 µM
